# Results: PMC4336329 (PLoS ONE, 2015)
# In all, about 310,000 compounds went through this assay and about 14,000 (4.5%) showed an effect of 50% or more. The effect is printed as a negative number. This is one part of a sample in which strong results are shown more often than they occur.
# Biological target: human ether-à-go-go-related gene (hERG) potassium channel (human, UniProt Q12809)
# Test: primary screen, population patch clamp on CHO cells stably expressing hERG; higher = less effect of the substance
# 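Also: peak tail current of the secondary pulse compared with the same well before compound.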
# Sequence of human ether-à-go-go-related gene (hERG) potassium channel (Q12809 whole entry, looked up): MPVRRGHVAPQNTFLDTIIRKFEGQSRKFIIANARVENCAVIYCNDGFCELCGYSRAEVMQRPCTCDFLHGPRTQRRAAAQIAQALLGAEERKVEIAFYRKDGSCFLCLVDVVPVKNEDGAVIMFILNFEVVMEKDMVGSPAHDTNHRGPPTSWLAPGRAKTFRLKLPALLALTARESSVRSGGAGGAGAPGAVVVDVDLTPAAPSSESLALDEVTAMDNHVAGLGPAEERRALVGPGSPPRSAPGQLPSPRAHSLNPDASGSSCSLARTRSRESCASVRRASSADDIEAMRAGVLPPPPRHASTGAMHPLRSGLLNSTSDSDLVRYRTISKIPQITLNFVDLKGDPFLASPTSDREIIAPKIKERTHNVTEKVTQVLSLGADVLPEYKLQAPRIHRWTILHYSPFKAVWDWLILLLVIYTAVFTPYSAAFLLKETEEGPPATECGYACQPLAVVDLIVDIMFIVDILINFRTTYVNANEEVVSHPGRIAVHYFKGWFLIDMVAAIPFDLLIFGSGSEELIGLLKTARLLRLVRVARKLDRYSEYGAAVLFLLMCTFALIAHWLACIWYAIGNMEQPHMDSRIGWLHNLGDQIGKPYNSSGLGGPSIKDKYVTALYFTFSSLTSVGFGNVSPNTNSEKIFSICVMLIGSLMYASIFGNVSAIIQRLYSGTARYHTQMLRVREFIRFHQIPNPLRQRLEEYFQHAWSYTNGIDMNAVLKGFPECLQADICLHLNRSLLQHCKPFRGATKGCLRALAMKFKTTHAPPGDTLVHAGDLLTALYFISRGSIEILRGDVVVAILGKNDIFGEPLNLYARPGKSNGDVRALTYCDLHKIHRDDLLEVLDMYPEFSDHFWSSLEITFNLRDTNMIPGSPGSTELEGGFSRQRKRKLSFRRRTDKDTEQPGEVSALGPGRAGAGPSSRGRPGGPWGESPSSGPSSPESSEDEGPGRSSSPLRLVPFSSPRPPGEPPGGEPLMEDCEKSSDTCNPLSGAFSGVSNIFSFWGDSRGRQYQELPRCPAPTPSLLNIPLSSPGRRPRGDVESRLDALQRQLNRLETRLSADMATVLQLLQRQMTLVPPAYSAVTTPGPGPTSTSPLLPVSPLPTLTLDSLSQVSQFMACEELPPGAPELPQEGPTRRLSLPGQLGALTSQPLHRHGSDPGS
row,Compound,"hERG current change (%, negative = inhibition) at 10uM"
1,O=C(/C=C/c1ccccc1)N/C(=C\c1ccco1)C(=O)O,19.6%
2,CCCCc1cc(=O)oc2cc(C)cc(OCC(=O)NCc3ccccn3)c12,-56.4%
3,COc1ccc2oc(C(=O)OCC(=O)NCC3CCCO3)c(C)c2c1 (stereo not shown),2.35%
4,CCCCCn1c(N)c(-c2nc3ccccc3s2)c2c([N+](=O)[O-])nn(CC)c(=O)c21,5.78%
5,COc1ccc(Nc2cc(C(=O)NCCCN3CCN(C)CC3)c3ccccc3n2)cc1OC,1.49%
6,CC(OCC(O)CN(C)CCOc1ccccc1)c1ccc(Cl)cc1 (stereo not shown),-43.5%
7,CCOc1cc(/C=C2/C(=N)N3C(=NC2=O)SN=C3S(=O)(=O)C(C)C)ccc1OC(=O)c1ccco1,3.02%
8,Cc1cccc(N2N=C(C(=O)O)CCC2=O)c1,10.2%
9,CC(=O)NC12CC3CC(C1)CC(C(=O)Nc1nccs1)(C3)C2,6.58%
10,COc1ccc(/C(C)=N/NC(=O)c2ccccc2OCc2ccccc2)c(OC)c1,11.2%
11,CCn1nnc(NC(=O)c2ccc(-c3ccc(Cl)cc3)o2)n1,-53.5%
12,O=C(COC(=O)CCC(=O)c1ccc(F)cc1)Nc1ccc2[nH]c(=O)[nH]c2c1,-3.65%
13,Cn1nc(C(=O)NC2CCCC2)c2ccccc2c1=O,1.63%
14,CCCCC1(C(=O)OCC)NC(c2ccc(O)cc2)C2C(=O)N(c3ccccc3)C(=O)C21 (stereo not shown),-3.73%
15,O=c1cc(CN2CCN(Cc3ccccc3)CC2)c2cc(O)ccc2o1,-68.2%
16,Cc1cccc(C)c1-n1nnnc1S(=O)(=O)Cc1ccccc1Cl,-18.2%
17,O=C(c1ccccc1F)N1CCN(Cc2nc3sc4c(c3c(=O)[nH]2)CCCC4)CC1,-81.6%
18,O=C(CN(C(=O)c1ccc(Cl)cc1)N1C(=O)C2CCCCC2C1=O)c1ccc(Cl)cc1 (stereo not shown),15.1%
19,O=C(Nc1ccc(N2CCN(C(=O)c3ccc(Cl)cc3)CC2)cc1)c1cc2ccccc2o1,-0.396%
20,Cc1ccc(C)c(OCCCN2CCc3ccccc3C2)c1.Cl,-49.4%
21,O=C(c1ccc(F)cc1)N1CCC(C(=O)N2CCN(S(=O)(=O)c3ccccc3Br)CC2)CC1,-32.6%
22,Cl.c1ccc2c(c1)nc(N1CCCCC1)c1ccccc12,-2.67%

row,Compound,"hERG current change (%, negative = inhibition) at 10uM"
1,CN(C)c1ccc2c3c(ccc(N(C)C)c13)COC2,-34.8%
2,O=C(COc1ccc(-n2cnnn2)cc1)NCCc1ccc(F)cc1,-51.5%
3,Cc1c(C#N)c2ccccc2n1CC(=O)NCC1CCCO1 (stereo not shown),16.8%
4,Br.COc1cccc(C(=O)CN2C3=NCCCN3c3ccccc32)c1,-68.1%
5,CSCCCNC(=O)c1ccc(OC2CCN(CCc3ccccc3)CC2)cc1,-75.2%
6,Cc1ccc(-n2nc(C)c3c(C)c(CCC(=O)O)c(C)nc32)cc1C,30.7%
7,Cc1cccc2cc(CN(CCN(C)C)C(=S)NCc3ccco3)c(=O)[nH]c12,-38.9%
8,O=C(COn1nnc2ccc(S(=O)(=O)N3CCOCC3)cc21)NCCc1ccccc1,-8.87%
9,CCOC(=O)C1(CCCc2ccccc2)CCN(C(=O)COC)CC1,-25.9%
10,COCc1ccc(C(=O)N2CCCC(N3CCN(c4ccccc4C)CC3)C2)s1 (stereo not shown),-34.7%
11,COc1ccc(S(=O)(=O)NCCOc2ccccc2)cc1F,8.52%
12,COc1ccc(CN2CCC(n3nccc3NC(=O)CCCc3ccccc3)CC2)cc1C,-93.3%
13,O=C(c1ccc(Cl)cc1)C1CCCN(Cc2cccc3cccnc23)C1 (stereo not shown),-75.9%
14,CCn1nnc(NC(=O)c2ccc(Br)o2)n1,13.7%
15,CCN1C(=NCCc2ccccn2)N[C@@H](c2cccc(F)c2)C(C(=O)OC)=C1C,-56.7%
16,COc1ccc(OCCNS(=O)(=O)Cc2ccccc2)cc1,0.161%
17,Cc1cc(/C=C(\C#N)C(=O)O)c(C)n1CCC(C)C,10.5%
18,O=C(O)c1cc(-c2ccc(Cl)cc2)n(-c2cccc(Cl)c2)n1,23.4%
19,O=C(c1ccccc1)c1ccccn1,2.58%
20,Cc1ccc(S(=O)(=O)NCCNC(=O)c2ccccc2)cc1,12.4%
21,COc1ccc(N/C=C/C(=O)c2cc(OC)c(OC)c(OC)c2)cc1,-8.76%
22,C[C@H](NC(=O)N1CCn2c1nc1ccccc12)C(=O)NCc1ccccc1,-13.6%

row,Compound,"hERG current change (%, negative = inhibition) at 10uM"
1,Cc1nc2nc(C)c(CCC(=O)Nc3ccc4c(c3)OCO4)c(C)n2n1,-18%
2,CCc1ccc(S(=O)(=O)NCCc2cn3ccccc3n2)s1,-29.5%
3,CCC(C)NCC(O)(c1ccc(Cl)cc1)c1ccc(Cl)cc1 (stereo not shown),-37.7%
4,O=C(Cc1c(O)c2ccccc2[nH]c1=O)NC1CCCCCC1,3.69%
5,CCOc1ccc(CCNC(=O)C(O)c2ccccc2)cc1 (stereo not shown),4.11%
6,COc1ccc(S(=O)(=O)Nc2ccc(S(=O)(=O)NCC3CCCO3)cc2)cc1 (stereo not shown),6.4%
7,CC(CC(=O)N(C)c1c(N)n(Cc2ccccc2)c(=O)[nH]c1=O)c1ccccc1 (stereo not shown),-23.3%
8,Cl.O=C(NC1CCN(Cc2ccccc2)CC1)c1ccccc1OCc1ccccc1,-69.3%
9,CC(Oc1ccc(Br)cc1)C(=O)N1CCC(C(N)=O)CC1 (stereo not shown),-78.1%
10,Cc1ccc(NC(=O)c2ccc(C)c(S(=O)(=O)N3CCOCC3)c2)nc1,-6.9%
11,CCOC(=O)c1c(NC(=O)C[n+]2ccc(Cc3ccccc3)cc2)sc(C)c1C.[Cl-],-43.5%
12,Cc1onc(-c2c(Cl)cccc2Cl)c1C(=O)N1CCN(c2ccccc2F)CC1,7.58%
13,CCOc1cc2[nH]c(=O)n(CCCC(=O)NCc3ccco3)c(=O)c2cc1OCC,5.83%
14,C(=C\c1ccccc1)/CN1CCN(Cc2nc(Cc3ccccc3)no2)CC1,-65.1%
15,NC(=O)c1sc2nc3c(cc2c1N)CCC3,8.92%
16,CC1CC(C)CN(C(=O)Cn2c(=O)oc3cc(S(=O)(=O)N4CCCC4)ccc32)C1 (stereo not shown),-3.39%
17,CC1CC(C)CN(C(=O)C2CCCN(c3ncnc4c3nc3n4CCCCC3)C2)C1 (stereo not shown),-35.8%
18,O=C(CNC(=O)OCc1ccccc1)Nc1ccc(Br)cc1C(=O)c1ccccc1Cl,-40.5%
19,Nc1nc(CN2CCN(c3ccccn3)CC2)nc(Nc2ccc(F)cc2)n1,-67.4%
20,COc1cc2nc(CN3CCN(S(=O)(=O)c4c(F)cccc4F)CC3)[nH]c(=O)c2cc1OC,-33.4%
21,Cc1ccnc(NCc2ccccc2O)c1,14.6%
22,CCC(Cc1ccccc1)NC(=O)CCc1ccccc1 (stereo not shown),13.5%

row,Compound,"hERG current change (%, negative = inhibition) at 10uM"
1,Cc1cc2c(=O)n(CC(=O)N3CCN(c4ccc(F)cc4)CC3)cnc2s1,-12.4%
2,CC(C)c1cc(C(=O)N2CCCC(C(=O)c3ccc4ccccc4c3)C2)on1 (stereo not shown),-21.8%
3,COC(=O)C1Sc2[nH]c(=O)sc2C2c3ccccc3OC(=O)C12 (stereo not shown),-22.6%
4,CCOC(C(=O)OCC(O)CN(CC)CC)(c1ccccc1)c1ccccc1.Cl (stereo not shown),-5.25%
5,COCCN=C1Sc2nc3ccc(C)cc3cc2CN1Cc1ccco1,-61%
6,Clc1ccc(Cn2ncc3c(NCc4cccnc4)ncnc32)cc1,-51.2%
7,CCOc1ccc(S(=O)(=O)N(C)c2ccc(OCC(=O)N3c4ccc(C)cc4C4CN(C)CCC43)cc2)cc1 (stereo not shown),-38.5%
8,O=C(O)c1ccc(CSc2nnc(-c3ccco3)o2)cc1,2.07%
9,COc1cc(C(=O)NC2CCN(Cc3nnnn3Cc3ccc(F)cc3)CC2)cc(OC)c1OC,-0.888%
10,c1ccc(N2N=C(c3cccs3)CC2c2ccco2)cc1 (stereo not shown),2.24%
11,CCNC(=S)NNC(=O)c1nn(C)c(C)c1Cl,19%
12,CSc1ncccc1C(=O)OCC(=O)c1ccccc1,35%
13,COc1cccc(-c2nc(CS(=O)(=O)CC(=O)NCCCN3CCc4ccccc4C3)c(C)o2)c1,-71.6%
14,Clc1ccccc1CN1CCC(Cc2ccccc2)CC1,-12.1%
15,Cc1ccc(-c2n[nH]c(=O)c3ccccc23)cc1N,5.75%
16,Cc1cccc(-c2nsc(SCC(=O)Nc3cc(C)on3)n2)c1,16.1%
17,COc1ccc(-c2noc(CN3CCC(Cc4ccccc4)CC3)n2)cc1,-8.3%
18,Cl.Fc1ccc(COc2ccccc2CNCc2ccncc2)cc1,-32.6%
19,Cc1cccc2nc(Cn3c(=O)n(CCCC(=O)NCc4ccco4)c(=O)c4ccccc43)cc(=O)n12,-23%
20,C=CCn1c(SCC(=O)c2cccs2)nc2sc(CC)cc2c1=O,-4.31%
21,COc1ccc(C2=Nn3c(nnc3-c3ccncc3)SC2)cc1OC,-70.8%
22,COc1ccc(C(CNC(=O)COc2cc(C)ccc2Cl)N2CCCCC2)cc1 (stereo not shown),1.57%
